Assay outcomes from PubChem.
Mito fusion yeast: inhibitors of mitochondrial division or activators of mitochondrial fusion. S. cerevisiae fusion-defective mutant growth rescue, CellTiterGlo 48 h. 320,000 compounds, 0.23% hits. Potency, µM (titrated, usually from 46.1 µM), actives largely listed as activators. AID 485298; further: nearly all actives have a fitted effect of over 45% in size
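Luminescent cell viability in 1536-well qHTS format served as the measure of rescued growth in ts fusion-mutant S. cerevisiae cultured on non-fermentable YPEG for 48 hours at 37C.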
Abeta yeast res: A-beta toxicity reversal in yeast; yeast expressing A-beta42, growth rescue, OD600, 48 h; response scale: 0% DMSO, 100% iron-clioquinol control; Potency, µM (titrated, usually from 46.1 µM), actives largely listed as activators; 410,000 compounds, 0.063% hits; further: nearly all actives have a fitted effect of over 55% in size
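Yeast growth medium received pinned compounds, then yeast cells expressing toxic A-beta were added; plates incubated at 30 C for 48 hr. Growth read as absorbance at 600 nm, normalized to DMSO and equimolar FeCl3 plus clioquinol controls.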
aSyn rescue: alpha-synuclein toxicity inhibition in yeast; Yeast expressing alpha-synuclein, growth rescue, BacTiter-Glo, 24 h; Potency, µM (series often up to 46.1 µM), hits mostly activators; 370,000 compounds, 0.14% hits; further: nearly all actives have a fitted effect of over 65% in size
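Galactose-induced alpha-syn yeast (OD600=0.02, raffinose-pregrown) + pinned cpd, 24 hr, 30 deg C; growth by BacTiter-Glo luminescence. Growth restoration scores as activation.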
FUS yeast rescue: suppressors of FUS proteinopathy in yeast; S. cerevisiae FUS-expressing, growth rescue, OD600, 24 h; Potency, µM (titrated, usually from 76.6 µM), usual class: activators; 390,000 compounds, 0.24% hits; AID 1347120; further: nearly all actives have a fitted effect of over 55% in size
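Restored growth of FUS-toxic S. cerevisiae, read as 600 nm absorbance after 24 h at 30C in galactose medium (starting OD 0.005). Controls CP55940 and DMSO.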
TDP43 rescue: TDP-43 toxicity inhibition in yeast; TDP-43 expressing yeast growth rescue, BacTiter-Glo, 24 h; AID 652104; Potency, µM (doses to about 46.1 µM), usual class: activators; 410,000 compounds, 1.8% hits; further: nearly all actives have a fitted effect of over 50% in size
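Growth rescue of TDP-43-toxic yeast measured as ATP luminescence (BacTiter-Glo). Cells grown to mid-log in raffinose, induced in galactose at OD600=0.02, exposed to compound 24 hr at 30 deg C.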
Hits are given with their value; n = inactive; u = inconclusive; x = not tested or not shown; ! = a repeat was not active; [ ] = dose if it differs, or a comment. This is a sample that favours compounds with a hit; in the whole collection about 2.2% have one here. The call rests on the fitted dose curve; in most records, active means well fitted curve in the direction sought with a large enough effect; inconclusive means small, poorly fitted or top-dose-only effect, or another doubt; inactive means no such curve, though single readings can be large; an effect the other way counts as inactive or inconclusive.

SMILES | Mito fusion yeast | Abeta yeast res | aSyn rescue | FUS yeast rescue | TDP43 rescue
COc1cc2c(cc1OC)C(c1oc(-c3ccc(-c4cc(Cl)ccc4Cl)o3)cc1C)=NCC2 | x | x | n | x | x
CC(C)CN1C(=O)C[C@@]2(C(=O)N(C)c3ccc(NC(=O)C(F)(F)F)cc32)C1c1ccccc1 (some centres not stated) | x | x | x | n | x
O=C(Cn1nnc(-c2ccc(C(F)(F)F)cc2)n1)NCCc1ccccc1 | x | n | n | n | n
O=C(CS(=O)(=O)c1cccc2nsnc12)N1CCN(c2cccc(C(F)(F)F)c2)CC1 | x | n | n | n | 20µM
O=C(NCCc1ccc(Cl)cc1)c1ccc(Cn2c(=O)c3cccn3c3cccnc32)cc1 | x | n | x | n | u
Cc1cc(C)cc(NC(=O)C(=O)NCC(c2cccnc2)N2CCc3ccccc32)c1 (configuration not stated) | x | n | x | n | n
CN(C)c1ccccc1-c1cc(NC=O)c2ncc(-c3cccc(C(F)(F)F)c3)n2c1 | x | n | n | u | u
CC(C)(C)n1nc(-c2ccc(F)cc2)c2c(N)ncnc21 | n | n | u | n | n
CCN1C(=O)/C(=C\c2nc3ccccc3c(=O)n2CC)c2ccccc21 | n | n | n | n | 12.6µM
CCC(C)NC(=O)c1ccc2c(c1)N=C(C)c1cc(C)ccc1S2 (configuration not stated) | x | n | x | u | n
O=C(Nc1nnc(-c2ccc(F)cc2)o1)c1cc(Cl)sc1Cl | n | n | u | x | u
Cc1ccc(Cl)cc1N1CCN(c2ncnc3c2nc2n3CCCCC2)CC1 | x | n | x | n | 25.1µM
Cc1ccc(C(=O)Nc2ccc(-c3nc4ccccc4o3)cc2)cc1Cl | x | n | x | n | n
O=C(COC(=O)Cc1ccccc1F)Nc1ccc(SC(F)F)cc1 | n | n | n | n | 10µM
COc1cccc(/C=N/c2oc(-c3ccccc3)cc2C#N)c1O | n | n | n | n | 13µM
Cc1ccc(-c2nc(C(=O)Nc3cccc(C#N)c3)c3n2CCCCC3)cc1 | x | n | n | n | n
COc1ccc(CNC(=O)CN2CCSc3ccccc32)c(OC)c1 | x | n | n | n | u
O=S(=O)(c1ccccc1)N1CCN(c2nnnn2-c2ccccc2)CC1 | n | n | n | n | n
CCOc1cc(C=NN=C2c3ccccc3-c3ccccc32)ccc1O | x | n | n | x | 14.1µM
Cc1cc2oc(=O)cc(-c3ccccc3)c2c(C)c1-c1ccc(O)cc1 | x | n | n | u | 14µM
OC(COc1ccccc1)Cn1c2ccccc2c2ccccc21 (configuration not stated) | n | u | n | x | 18µM
O=C(OCn1nnc2ccccc2c1=O)c1ccc(S(=O)(=O)N2CCOCC2)cc1 | n | n | n | n | n
Cc1cc2c(c(C)c1Cl)C(c1ccc3c(c1)OCO3)CC(=O)O2 (configuration not stated) | x | u | n | u | 22µM
COc1ccc(C(=O)C(CN2CCOCC2)c2ccccc2)cc1 (configuration not stated) | n | n | n | n | u
COc1cc(OC)cc(C(=O)Nc2cccc(-c3cn4ccsc4n3)c2)c1 | x | n | x | u | 22µM
SMILES | Mito fusion yeast | Abeta yeast res | aSyn rescue | FUS yeast rescue | TDP43 rescue
COC(=O)c1ccc(NC(=S)NCCc2cccc(C)c2)cc1 | n | n | n | n | 8.9µM
O=C(Nc1ccccc1)C1Cc2c(-c3ccccc3Oc3ccccc3)ccnc2O1 (configuration not stated) | x | n | n | n | n
S=C(NCCCc1ccccc1)Nc1ccc(Cl)cc1 | n | n | n | x | n
COc1ccc(-c2nc(C)c(CCNC(=O)c3cccs3)s2)cc1 | x | n | n | n | 14.1µM
c1ccc(OCCNc2ccn3nc(-c4ccc(OCCN5CCOCC5)cc4)cc3n2)cc1 | x | n | n | n | n
CCC(=O)N1CCc2cc(CNS(=O)(=O)c3ccc(NC(=O)CC(C)C)cc3)ccc21 | x | n | x | n | u
COc1cc(OC)c(NC(=O)C(Cc2ccccc2)NS(=O)(=O)c2cccc3nsnc23)cc1Cl (configuration not stated) | x | n | x | u | n
COc1ccc(OCc2cc(=O)c3ccc4c(c3o2)C=CC(C)(C)O4)cc1OC | x | n | n | n | 35.5µM
c1ccc2c(c1)OCC(c1csc3ncnc(N4CCCCC4)c13)O2 (configuration not stated) | n | n | n | n | n
CC(=O)c1cccc(-c2ccnc3c2CC(C(=O)Nc2ccc(Cl)c(C(F)(F)F)c2)O3)c1 (configuration not stated) | x | n | n | n | 16µM
CC(C)(C)c1ccc(S(=O)(=O)N2CCCC(C(=O)NCc3ccco3)C2)cc1 (configuration not stated) | x | x | x | n | x
Cn1c(SCc2c(Cl)cccc2Cl)nnc1-c1cccs1 | n | n | n | n | 17.8µM
Cc1ccc2[nH]c(=O)c3cc(C(=O)NC4CCC(C)CC4)sc3c2c1 (configuration not stated) | x | n | x | n | n
CC1(C)NC(=O)N(CCCOc2ccc(Br)cc2Cl)C1=O | n | n | n | u | n
CCOC(=O)c1cc(-c2ccc(F)cc2)n(CC(=O)NC2CCCCC2)c1C | x | n | x | n | n
CCC[C@H]1[C@@H](NC(=O)C2CCCCC2)CC[C@@]23CCCN2C(=O)CCC[C@@H]13 | x | x | x | n | x
O=C(CSc1ncccc1C(=O)O)NCc1ccc(F)cc1 | n | n[9.22 µM] | n | n | n
CCn1c(C)cc(C(=O)CSc2nnnn2C2CCCC2)c1C | n | n | n | x | 20µM
COc1ccc(C(=O)/C=C(\Nc2ccc(Br)c(C)c2)c2ccc(OC)cc2OC)c(OC)c1 | x | x | x | n | x
CCCCN(C)c1nc(-c2ccco2)c2c(c1C#N)CC(C)(C)OC2 | n | n | n | n | 20µM
CC(C)(C)c1ccc(C(=O)Nc2cccnc2)cc1 | n | n | n | n | 14µM
COc1cc(/C=C(/C#N)C(=O)NCc2ccccc2)cc(OC)c1OC | n | n | u | n | 20µM
CCCCN(C)C(=O)CSc1c2c(nc3ccc(Cl)cc13)CCCC2 | x | n | x | n | n
COc1ccccc1N1CCN(C(=O)c2ccc3c(Cl)c4c(nc3c2)CCCC4)CC1 | u | n | n | u | 20µM
COc1ccc(CCNc2ncnc3c2c(-c2ccccc2)cn3-c2ccc(Cl)cc2)cc1OC | x | n | x | 14µM | u
SMILES | Mito fusion yeast | Abeta yeast res | aSyn rescue | FUS yeast rescue | TDP43 rescue
O=C(Nc1ccc(F)cc1)Nc1c(-c2ccc(F)cc2)nc2ncccn12 | x | x | x | n | x
CC(c1ccc(O)cc1)c1cn(C)c2ccccc12 (configuration not stated) | x | x | x | n | x
Cc1cccc(-n2c(SCC(=O)Nc3ncc(Cl)cc3Cl)nc3ccccc32)c1 | 22µM | n | n | u | n
COc1ccc(C2=NOC(Cn3nc(-c4ccccc4)cc3C(=O)NCc3cccs3)C2)cc1 (configuration not stated) | x | n | n | 32µM | n
O=C(Oc1ccc(Cl)c2cccnc12)c1ccco1 | n | n | n | n | 32µM
FC(F)(F)c1ccccc1C1=CC(c2ccccc2)n2ncnc2N1 (configuration not stated) | x | n | n | n | 18µM
O=C(NCc1noc2ccccc12)Nc1ccc(F)cc1F | x | n | x | n | n[9.22 µM]
COc1ccc(-c2csc3ncnc(N4CCN(c5ccccc5)CC4)c23)cc1 | n | n | n | n | 11.2µM
CC(=O)c1cccc(NC(=O)C2(C)Cc3c(-c4ccccc4)ccnc3O2)c1 (configuration not stated) | x | n | n | n | 20µM
O=C1c2cccc3c(O)ccc(c23)C(=O)N1Cc1ccccc1 | 17.8µM | n | n | n | n
NC(=Nc1nc(-c2ccccn2)cc2ccccc12)c1ccccn1 | x | u | u | x | 3.2µM
